The assay can be described thus: V-ATPase regulators in yeast, concentration series – S. cerevisiae, pHLuorin, cherry pick 2, dose response (AID 602198).

Entries with a potency or affinity are not part of this list. Calls of active or inactive are those of the source. No rule for the calls is given here.

The record followed here is PubChem BioAssay AID602198 (NMMLSC, 2012).

Take `COc1ccc(N2C(=O)/C(=C/c3ccc(C)o3)C(=O)NC2=S)cc1`: the molecule was classed as inactive.

Turning to `Cc1ccsc1/C=C1\C(=O)NC(=S)N(C)C1=O`, the outcome was inactive.
